Screens (PubChem BioAssay)
A selection: hits, their analogues and other compounds. The true share with any hit is near 10%.
HPGD block – qHTS Assay for Inhibitors of HPGD (15-Hydroxyprostaglandin Dehydrogenase); 15-hydroxyprostaglandin dehydrogenase [NAD(+)] (Homo sapiens), P15428; purified HPGD, NADH fluorescence kinetic, PGE2 substrate; Potency, µM, for inactives: at the highest dose activity change, negative = inhibition, actives largely listed as inhibitors; actives 4.3% (n = 150,000); AID 894, 2007; active = well fitted inhibition curve with a large enough effect, not every such curve was filed as active; inconclusive = small, poorly fitted or top-dose-only effect, or another doubt; inactive = no such curve, though single readings can be large or run the other way; also: potency is read from the fitted curve at half-maximal effect
Target sequence (P15428 whole entry, looked up): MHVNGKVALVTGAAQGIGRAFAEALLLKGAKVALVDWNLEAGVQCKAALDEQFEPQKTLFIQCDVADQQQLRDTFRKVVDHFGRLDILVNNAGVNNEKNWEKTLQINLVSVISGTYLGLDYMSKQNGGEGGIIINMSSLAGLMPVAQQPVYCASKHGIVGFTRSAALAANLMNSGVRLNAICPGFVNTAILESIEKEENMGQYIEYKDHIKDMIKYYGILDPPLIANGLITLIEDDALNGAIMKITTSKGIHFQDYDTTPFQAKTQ
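20 nM HPGD preincubated 15 min at room temperature with compound in 50 mM Tris-HCl pH 8, 0.01% Tween 20. Started with 1 mM NAD+ and 30 uM prostaglandin E2; NADH fluorescence (360/450 nm) read 5 times over 30-s intervals, last minus first.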
ALOX12 inhib – qHTS Assay for Inhibitors of 12-hLO (12-human lipoxygenase). Potency, µM (top dose mostly 57.1 µM), for inactives: at the highest dose activity change, negative = inhibition, actives largely listed as inhibitors. Polyunsaturated fatty acid lipoxygenase ALOX12 (Homo sapiens), P18054. actives 0.12% (n = 150,000). purified 12-hLO, xylenol orange hydroperoxide absorbance; also: potency is read from the fitted curve at half-maximal effect; nearly all actives have a fitted effect of over 55% in size
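Lipoxygenase turnover measured by absorbance at 573 and 405 nm after Fe-XO development. Human 12hLO 150 nM, arachidonate 40 uM, pH 7.0 Hepes buffer with detergent; 15 min compound preincubation, 30 min reaction.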
GLA inh pH 4.5 – qHTS Assay for Inhibitors of Human alpha-Galactosidase at pH 4.5; AID 1467, 2008; purified enzyme, 4-MU-alpha-Gal fluorescence, pH 4.5; Alpha-galactosidase A (Homo sapiens), P06280; activity change, negative = inhibition, % at 105 µM; 230,000 tested, under 10 active;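 also: 0% = full activity with enzyme and -100% = basal without enzyme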
Target sequence (P06280 whole entry, looked up): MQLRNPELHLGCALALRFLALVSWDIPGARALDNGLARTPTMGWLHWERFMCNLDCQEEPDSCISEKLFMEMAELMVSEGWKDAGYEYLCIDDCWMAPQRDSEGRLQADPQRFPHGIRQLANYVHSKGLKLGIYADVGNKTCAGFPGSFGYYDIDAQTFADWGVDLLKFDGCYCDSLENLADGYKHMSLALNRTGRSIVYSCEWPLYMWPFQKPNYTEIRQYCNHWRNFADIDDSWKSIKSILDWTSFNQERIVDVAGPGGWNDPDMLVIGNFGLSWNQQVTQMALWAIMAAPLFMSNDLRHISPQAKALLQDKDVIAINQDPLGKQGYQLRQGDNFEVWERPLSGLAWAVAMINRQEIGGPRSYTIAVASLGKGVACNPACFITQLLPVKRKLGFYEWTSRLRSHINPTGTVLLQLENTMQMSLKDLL
PNC inhibitor – High Content Assay for Compounds that inhibit the Assembly of the Perinucleolar Compartment; activity change (PNC), negative = inhibition, % at 10 µM; actives 3.1% (n = 140,000); PC3M PTB-GFP, PNC prevalence imaging, 16 h; hits give low values;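 active = readout at or below -70, meaning at least 70% loss of cells showing the perinucleolar compartment, a nuclear body marking cancer cells; inconclusive = readout between -30 and a set limit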;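 also: plate controls were DMSO wells for no effect and camptothecin positive control wells for full effect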
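Compounds are pinned in duplicate onto adhered PC3M cells stably expressing GFP-tagged PTB and incubated 16 h at 37 C. Cells are then fixed, nuclei stained with Hoechst, and PNC-positive cells counted.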
ALDH1A1 block – qHTS Assay for Inhibitors of Aldehyde Dehydrogenase 1 (ALDH1A1); Purified ALDH1A1, NADH fluorescence, propionaldehyde substrate; Potency, µM (titrated, usually from 75.3 µM), for inactives: top-dose activity, negative = inhibition, actives largely listed as inhibitors; actives 7.3% (n = 220,000); AID 1030, 2008; active = well fitted inhibition curve with a large enough effect, not every such curve was filed as active; inconclusive = small, poorly fitted or top-dose-only effect, or another doubt; inactive = no such curve, though single readings can be large or run the other way;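 also: potency is read from the fitted curve at half-maximal effect; plate controls were no enzyme wells and a reference inhibitor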
GLA spleen mod – qHTS Assay for Inhibitors and Activators of Human alpha-Galactosidase From Spleen Homogenate. Alpha-galactosidase A (Homo sapiens), P06280. human spleen homogenate, 4MU-alpha-Gal fluorescence, 40 min. Potency, µM (doses to about 80 µM), inactives show at the highest dose activity change, negative = inhibition, usual class: inhibitors. actives 0.008% (n = 240,000). AID 2107, 2009;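 also: potency is read from the fitted curve at half-maximal effect; 0% = enzyme with vehicle and -100% = no enzyme basal signal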
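Human spleen homogenate (1 ug) as enzyme source, 4-methylumbelliferyl-alpha-D-galactopyranoside 1 mM final, citrate/phosphate pH 5.0 with 0.01% Tween-20. Compounds 40 min at 37C, NaOH/glycine stop; fluorescence Ex 365/Em 440, Hill-fit AC50.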
Numbers without * were called inactive; [ ] = remark or other dose. Unless noted, calls follow the shape of the dose curve; as a rule, active = well fitted curve in the direction sought with a large enough effect; inconclusive = small, poorly fitted or top-dose-only effect, or another doubt; inactive = no such curve, though single readings can be large; an effect the other way counts as inactive or inconclusive. Unless noted, % is scaled to controls: 0 for no effect and ±100 for the full control effect.

Cc1[nH]c2ccccc2c1C(=O)CN1CCN(C2CCCCC2)CC1 was read as HPGD block -8%, ALOX12 inhib -10%, GLA inh pH 4.5 1, PNC inhibitor inconclusive, ALDH1A1 block 13µM* and GLA spleen mod -1%.
Screening CCOC(=O)CSC1=NC(=O)/C(=C\c2ccc(OC(C)=O)cc2)S1 returned HPGD block 25µM*, ALOX12 inhib -5%, GLA inh pH 4.5 -4, PNC inhibitor 4, ALDH1A1 block -7% and GLA spleen mod -12%.
For COc1ccc(Cl)cc1N(C)C(=O)CCc1nc(-c2ccc(C)cc2)no1 the results were HPGD block -22%, ALOX12 inhib -15%, GLA inh pH 4.5 -17, PNC inhibitor -1, ALDH1A1 block -8% and GLA spleen mod 1%.
`COc1cc2oc(-c3ccc(O)cc3)cc(=O)c2c(O)c1OC` gave GLA inh pH 4.5 2 and GLA spleen mod 5%.
Cc1cccn2cc(CNC(=O)C3CCCCC3)nc12 was read as HPGD block inconclusive, ALOX12 inhib 3%, GLA inh pH 4.5 0, PNC inhibitor -100*, ALDH1A1 block 2% and GLA spleen mod -1%.
For O=C(c1ccccc1)c1cccs1 the results were GLA inh pH 4.5 4[21.1 µM], ALDH1A1 block 5% and GLA spleen mod 0%.
`COc1ccc(OC)c(NC(=O)Cn2cc(C=O)c3ccccc32)c1` gave GLA inh pH 4.5 0, ALDH1A1 block inconclusive and GLA spleen mod 1%.
`COC1OC2COC(c3ccccc3)OC2C(O)C1O` (stereo not given) gave HPGD block -11%, ALOX12 inhib 1%, GLA inh pH 4.5 -10, ALDH1A1 block 5% and GLA spleen mod 7%.
For O=S1(=O)C=C(Oc2ccc(F)cc2)c2ccccc21 the results were HPGD block -15%, ALOX12 inhib -16%, GLA inh pH 4.5 9, PNC inhibitor 14, ALDH1A1 block inconclusive and GLA spleen mod 3%.
For CN(Cc1ccccc1)C(=O)c1ccc2c(c1)OCO2 the results were HPGD block 14µM*, ALOX12 inhib -2%, GLA inh pH 4.5 7, PNC inhibitor 43, ALDH1A1 block -4% and GLA spleen mod 5%.
`CCN(CC)S(=O)(=O)c1cccc(-c2n[nH]c(=S)n2/N=C/c2ccc(OC(F)F)cc2)c1` gave HPGD block 3.2µM*, ALOX12 inhib -16%, GLA inh pH 4.5 -11, PNC inhibitor 72, ALDH1A1 block inconclusive and GLA spleen mod 3%.
For CCN(CC)CCN1C(=O)C(O)=C(C(=O)c2cccs2)C1c1ccccn1 (stereo not given) the results were HPGD block -24%, ALOX12 inhib 0%, GLA inh pH 4.5 -6, PNC inhibitor 16, ALDH1A1 block 18µM* and GLA spleen mod -4%.
`CC(C)C(c1nnnn1C1CCCC1)N1CCCc2ccccc21` (stereo not given) gave HPGD block -17%, ALOX12 inhib -1%, GLA inh pH 4.5 -4, PNC inhibitor -100*, ALDH1A1 block inconclusive and GLA spleen mod -23%.
`CCC(=O)Nc1ccc(C(=O)CSc2nnc(-c3ccccc3F)n2CCc2ccccc2)cc1` gave HPGD block -6%, ALOX12 inhib -2%, GLA inh pH 4.5 -6, PNC inhibitor 17, ALDH1A1 block 22µM* and GLA spleen mod -3%.
S=c1nc(-c2cccc(Cl)c2)[nH][nH]1 was read as GLA inh pH 4.5 2, ALDH1A1 block inconclusive and GLA spleen mod 2%.
For CC(N)CCCP(=O)(O)O (stereo not given) the results were ALDH1A1 block -1% and GLA spleen mod -2%.
For Cc1ccccc1CSCC(Nc1ccc(C(=O)O)cc1[N+](=O)[O-])C(=O)O (stereo not given) the results were HPGD block -9%, ALOX12 inhib -4%, GLA inh pH 4.5 3, PNC inhibitor inconclusive, ALDH1A1 block 16µM* and GLA spleen mod -1%.
`CC(C)C(c1nnnn1C1CCCC1)N1CCc2ccccc21` (stereo not given) gave HPGD block -11%, ALOX12 inhib -7%, GLA inh pH 4.5 -3, PNC inhibitor 40, ALDH1A1 block inconclusive and GLA spleen mod -4%.
Screening CC(C)(C)c1ccc(N2C[C@@H](COc3ccc(C(=O)O)cc3)CC2=O)cc1 returned GLA spleen mod -15%.
`COc1ncc2nc(-c3cc(F)cc(F)c3)c(=O)n(CCC#N)c2n1` gave HPGD block inconclusive, ALOX12 inhib 4%, ALDH1A1 block inconclusive and GLA spleen mod 10%.
Screening COCc1cc(C)nc(SCC(=O)Oc2ccccc2)c1C#N returned GLA inh pH 4.5 6, ALDH1A1 block -10% and GLA spleen mod 6%.
Screening Cc1nc2cnc(Oc3cccc(Cl)c3)nc2n(Cc2ccc(F)cc2)c1=O returned ALDH1A1 block inconclusive and GLA spleen mod -6%.
Screening CCOC(=O)c1sc(NC(=S)NC(=O)c2ccccc2)c(C(=O)OCC)c1C returned HPGD block -11%, ALOX12 inhib 0%, GLA inh pH 4.5 -1, PNC inhibitor 36, ALDH1A1 block -6% and GLA spleen mod 8%.
`OCCC1CN(Cc2ccc3nonc3c2)CCN1Cc1ccsc1` (stereo not given) gave GLA inh pH 4.5 -8, ALDH1A1 block 19µM* and GLA spleen mod 3%.
`CC(NC(=O)C1CCCO1)c1ccccc1` (stereo not given) gave HPGD block 18µM*, ALOX12 inhib 5%, GLA inh pH 4.5 2, PNC inhibitor -24, ALDH1A1 block 5% and GLA spleen mod -1%.
`COc1ccc(NC(=O)CSc2ccccn2)cc1` gave HPGD block 25µM*, ALOX12 inhib 11%, GLA inh pH 4.5 -4, PNC inhibitor -16, ALDH1A1 block -4% and GLA spleen mod 0%.
